Measurements from PubChem BioAssay (NCI).
Compounds without any hit were thinned out: in the full panel of roughly 83,000, 20% have a hit.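 Testing used 96-well plates and a 48-hour single-concentration exposure. Example: -40 means 40% of the starting cells died.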 Activity calls are given as the source filed them. How the source made its calls: active means growth percent below 10; inactive means the rest.

These compounds were tested on SW-620 colon (assay: NCI-60 one-dose screen, 48 h (100 = growth as untreated, 0 = no growth, -100 = all killed)). Conditions: 10 µM unless noted.
In the case of Brc1ccc(-c2nc3ccccc3s2)cc1, the growth is reported as 94.5% (inactive).
With c1cc[c]([Bi]([c]2ccccc2)[c]2ccccc2)cc1 the growth was 92.9% (inactive).
In the case of O=C1/C(=N\c2cc(=O)[nH]n2S(=O)(=O)c2ccccc2)Nc2ccccc21, the growth is reported as 99.3% (inactive).
For COc1ccc(/C=C/C(=O)/C=C/c2cc3ccccc3[nH]c2=O)cc1, the growth was 36.4% (inactive).
C/C=C/C/C=C/[C@H](C)C[C@H](O)[C@@H]1C[C@@H]2O[C@H]2/C=C/[C@@H]2OC(C)(C)O[C@H]2/C=C/C[C@H](C)CC(=O)O1 was tested, and the growth was 56.8% (inactive).
In the case of COC1(OC)N=C(N)C2(C#N)C3(C(=O)Nc4ccccc43)C12C#N (stereo not given), the growth is reported as 94.9% (inactive).
C/C=C/C/C=C/[C@H](C)C[C@H](O)[C@@H]1C[C@@H]2O[C@H]2/C=C/[C@H](O)[C@@H](O)/C=C/C[C@H](C)CC(=O)O1 was tested, and the growth was 94.1% (inactive).
In the case of COc1cc(-c2nc3c(c(C)nc4c3nnn4-c3ccccc3)c(=O)o2)cc(OC)c1OC, the growth is reported as 107% (inactive).
For CCC(C)C1NC(=O)C(CC(C)C)NC(=O)C(C)NC(=O)C(C(C)C)NC(=O)C(CCCCN)NC(=O)C(CC(C)C)NC(=O)C(C(C)C)NC(=O)[C@H](C)NC(=O)C(C(C)CC)NC(=O)C(CCCN=C(N)N)NC(=O)C(CCCCN)NC(=O)C(CCCN=C(N)N)NC(=O)C(CCCCN)NC(=O)C([C@H](C)CC)NC(=O)C(CCCCN)NC1=O (stereo not given in full), the growth was 19.6% (inactive).
With COc1ccc(-c2nc(SCC(C)C)nc(Nc3ccc(C(=O)O)cc3)c2C#N)cc1 the growth was 102% (inactive).
In the case of O=S(=O)(O)CCI, the growth is reported as 102% (inactive).
In the case of Nc1nc2c(c3cnccc13)C(c1cccc(Cl)c1)Cc1cnccc1-2 (stereo not given), the growth is reported as 24.2% (inactive).
For Oc1ccccc1\C=N/N=C/C=C/c1ccccc1, the growth was 106% (inactive).
With COC(=O)c1ccc2[nH]c(O)c(C(=Nc3ccc(N(C)C(=O)CN4CCN(C)CC4)cc3)c3ccc(N)cc3)c2c1 the growth was 70.3% (inactive).
CC(C)OC(=O)c1ccc2n1CCCc1cnc(Nc3ccccc3)nc1-2 was tested, and the growth was 91% (inactive).
In the case of CC(=O)Nc1ccc(C(=O)/C=C/c2ccc(N(C)C)cc2)cc1, the growth is reported as 110% (inactive).
With CCOC(=O)C1=C(c2ccccc2)NC(=O)NC1CN1C(=O)c2ccccc2C1=O (stereo not given) the growth was 107% (inactive).
In the case of CC/C(=N\Nc1nc2ccccc2n1C)c1ccccn1, the growth is reported as 30% (inactive).
In the case of CCCCCCC(C)N(CC(C)(C)O)C(=O)c1ccc([N+](=O)[O-])cc1 (stereo not given), the growth is reported as 95.8% (inactive).
O=C1C(=O)c2ccccc2C(O)=C1CCCc1ccc(Oc2ccccc2)cc1 was tested, and the growth was 39.9% (inactive).
C=C[C@]1(C)C=C2C(=O)[C@@]3(O)OC[C@@]4(CCCC(C)(C)C43O)C2(O)C(O)C1 (stereo not given in full) was tested, and the growth was -57.7% (active).
COc1ccc(/C=C2\CCCC3=C2N=C2SC=NN2C3c2ccc(OC)c(OC)c2)cc1OC (stereo not given) was tested, and the growth was 29.7% (inactive).
For CC(C)(C)c1ccc(OCCOC(=O)CBr)cc1, the growth was 86.2% (inactive).
In the case of c1cc(C2CCCCC2)ccc1OCCCCCCN1CCNCC1, the growth is reported as -37.7% (active).
For CCOC(=O)c1c2c(cn1Cc1ccccc1)-c1oncc1CC2, the growth was 103% (inactive).
With C/C(=N\Nc1cccc(Cl)n1)c1ccccn1 the growth was 32.5% (inactive).
CC(=O)c1ccc2c(c1)c1ccccc1n2C was tested, and the growth was 113% (inactive).
CCCCN(CCCC)CCCNc1c2c(nc3ccc(Cl)cc13)CCCC2 was tested, and the growth was 82.3% (inactive).
With COc1ccc(Cn2cc3c(c2)-c2oncc2CC3)cc1OC the growth was 21.9% (inactive).
For C/C(=N\Nc1ccc(Cl)cn1)c1ccccn1, the growth was 27% (inactive).
NC(=O)c1c(Nc2ccccc2)nn2cc(-c3nc4ccccc4s3)c(N)nc12 was tested, and the growth was 105% (inactive).
In the case of COC(=O)c1ccc2[nH]c(O)c(C(=Nc3ccc(N(C)C(=O)CN4CCN(C)CC4)cc3)c3cccc(OC)c3)c2c1, the growth is reported as 2.03% (active).
In the case of Cc1nc2c(nnn2-c2ccccc2)c2nc(-c3ccc(Cl)cc3)oc(=O)c12, the growth is reported as 107% (inactive).
In the case of Clc1ccc(N/N=C(/c2ccccc2)c2ccccn2)nc1, the growth is reported as 44.8% (inactive).
With COc1ccc(-c2nnc(SCC(=O)Nc3ccc(C(=O)/C=C/c4cc(OC)c(OC)c(OC)c4)cc3)n2-c2ccccc2)cc1OC the growth was 12.2% [100 µM] (inactive).
For CCc1ccc(C(=Nc2ccc(N(C)C(=O)CN3CCN(C)CC3)cc2)c2c(O)[nH]c3ccc(C(=O)OC)cc23)cc1, the growth was -67.3% (active).
In the case of Cc1ccc(C(C)C)c(OCc2ccc(C(=O)N/N=C/c3cccc(O)c3O)cc2)c1, the growth is reported as 47.8% (inactive).
For C/C(=N\Nc1ccc(Cl)cn1)c1ccc2ccccc2n1, the growth was 27.5% (inactive).
In the case of CCOC(=O)c1ccc2n1CCCc1cnc(NC(C)=O)nc1-2, the growth is reported as 106% (inactive).
With COC(=O)c1ccc2[nH]c(O)c(C(=Nc3ccc(N(C)C(=O)CN4CCN(C)CC4)cc3)c3ccc(C)cc3)c2c1 the growth was -26.5% (active).

These compounds were tested on MCF7 breast in the same assay as above. Conditions: 10 µM unless noted.
Brc1ccc(-c2nc3ccccc3s2)cc1 was tested, and the growth was 58.7% (inactive).
With c1cc[c]([Bi]([c]2ccccc2)[c]2ccccc2)cc1 the growth was 97.5% (inactive).
In the case of O=C1/C(=N\c2cc(=O)[nH]n2S(=O)(=O)c2ccccc2)Nc2ccccc21, the growth is reported as 96.5% (inactive).
With COc1ccc(/C=C/C(=O)/C=C/c2cc3ccccc3[nH]c2=O)cc1 the growth was 14.5% (inactive).
For C/C=C/C/C=C/[C@H](C)C[C@H](O)[C@@H]1C[C@@H]2O[C@H]2/C=C/[C@@H]2OC(C)(C)O[C@H]2/C=C/C[C@H](C)CC(=O)O1, the growth was 45.1% (inactive).
For COC1(OC)N=C(N)C2(C#N)C3(C(=O)Nc4ccccc43)C12C#N (stereo not given), the growth was 86.7% (inactive).
C/C=C/C/C=C/[C@H](C)C[C@H](O)[C@@H]1C[C@@H]2O[C@H]2/C=C/[C@H](O)[C@@H](O)/C=C/C[C@H](C)CC(=O)O1 was tested, and the growth was 83.7% (inactive).
COc1cc(-c2nc3c(c(C)nc4c3nnn4-c3ccccc3)c(=O)o2)cc(OC)c1OC was tested, and the growth was 97.5% (inactive).
For CCC(C)C1NC(=O)C(CC(C)C)NC(=O)C(C)NC(=O)C(C(C)C)NC(=O)C(CCCCN)NC(=O)C(CC(C)C)NC(=O)C(C(C)C)NC(=O)[C@H](C)NC(=O)C(C(C)CC)NC(=O)C(CCCN=C(N)N)NC(=O)C(CCCCN)NC(=O)C(CCCN=C(N)N)NC(=O)C(CCCCN)NC(=O)C([C@H](C)CC)NC(=O)C(CCCCN)NC1=O (stereo not given in full), the growth was 20.5% (inactive).
COc1ccc(-c2nc(SCC(C)C)nc(Nc3ccc(C(=O)O)cc3)c2C#N)cc1 was tested, and the growth was 67.2% (inactive).
In the case of O=S(=O)(O)CCI, the growth is reported as 98.3% (inactive).
For Nc1nc2c(c3cnccc13)C(c1cccc(Cl)c1)Cc1cnccc1-2 (stereo not given), the growth was 11.1% (inactive).
For Oc1ccccc1\C=N/N=C/C=C/c1ccccc1, the growth was 81.4% (inactive).
For COC(=O)c1ccc2[nH]c(O)c(C(=Nc3ccc(N(C)C(=O)CN4CCN(C)CC4)cc3)c3ccc(N)cc3)c2c1, the growth was 40.7% (inactive).
CC(C)OC(=O)c1ccc2n1CCCc1cnc(Nc3ccccc3)nc1-2 was tested, and the growth was 65.4% (inactive).
In the case of CC(=O)Nc1ccc(C(=O)/C=C/c2ccc(N(C)C)cc2)cc1, the growth is reported as 78.3% (inactive).
In the case of CCOC(=O)C1=C(c2ccccc2)NC(=O)NC1CN1C(=O)c2ccccc2C1=O (stereo not given), the growth is reported as 98.3% (inactive).
With CC/C(=N\Nc1nc2ccccc2n1C)c1ccccn1 the growth was 8.78% (active).
With CCCCCCC(C)N(CC(C)(C)O)C(=O)c1ccc([N+](=O)[O-])cc1 (stereo not given) the growth was 97.6% (inactive).
In the case of O=C1C(=O)c2ccccc2C(O)=C1CCCc1ccc(Oc2ccccc2)cc1, the growth is reported as 83.3% (inactive).
C=C[C@]1(C)C=C2C(=O)[C@@]3(O)OC[C@@]4(CCCC(C)(C)C43O)C2(O)C(O)C1 (stereo not given in full) was tested, and the growth was 21% (inactive).
For COc1ccc(/C=C2\CCCC3=C2N=C2SC=NN2C3c2ccc(OC)c(OC)c2)cc1OC (stereo not given), the growth was 22.6% (inactive).
With CC(C)(C)c1ccc(OCCOC(=O)CBr)cc1 the growth was 98.3% (inactive).
For c1cc(C2CCCCC2)ccc1OCCCCCCN1CCNCC1, the growth was -31.3% (active).
In the case of CCOC(=O)c1c2c(cn1Cc1ccccc1)-c1oncc1CC2, the growth is reported as 98.8% (inactive).
With C/C(=N\Nc1cccc(Cl)n1)c1ccccn1 the growth was 10.1% (inactive).
With CC(=O)c1ccc2c(c1)c1ccccc1n2C the growth was 86.4% (inactive).
In the case of CCCCN(CCCC)CCCNc1c2c(nc3ccc(Cl)cc13)CCCC2, the growth is reported as 89.6% (inactive).
COc1ccc(Cn2cc3c(c2)-c2oncc2CC3)cc1OC was tested, and the growth was 7.49% (active).
C/C(=N\Nc1ccc(Cl)cn1)c1ccccn1 was tested, and the growth was 3.89% (active).
With NC(=O)c1c(Nc2ccccc2)nn2cc(-c3nc4ccccc4s3)c(N)nc12 the growth was 81.4% (inactive).
In the case of COC(=O)c1ccc2[nH]c(O)c(C(=Nc3ccc(N(C)C(=O)CN4CCN(C)CC4)cc3)c3cccc(OC)c3)c2c1, the growth is reported as 6.86% (active).
For Cc1nc2c(nnn2-c2ccccc2)c2nc(-c3ccc(Cl)cc3)oc(=O)c12, the growth was 95.2% (inactive).
With Clc1ccc(N/N=C(/c2ccccc2)c2ccccn2)nc1 the growth was -1.28% (active).
For COc1ccc(-c2nnc(SCC(=O)Nc3ccc(C(=O)/C=C/c4cc(OC)c(OC)c(OC)c4)cc3)n2-c2ccccc2)cc1OC, the growth was 1.19% [100 µM] (active).
In the case of CCc1ccc(C(=Nc2ccc(N(C)C(=O)CN3CCN(C)CC3)cc2)c2c(O)[nH]c3ccc(C(=O)OC)cc23)cc1, the growth is reported as -68.4% (active).
For Cc1ccc(C(C)C)c(OCc2ccc(C(=O)N/N=C/c3cccc(O)c3O)cc2)c1, the growth was 15.1% (inactive).
For C/C(=N\Nc1ccc(Cl)cn1)c1ccc2ccccc2n1, the growth was 7.14% (active).
For CCOC(=O)c1ccc2n1CCCc1cnc(NC(C)=O)nc1-2, the growth was 101% (inactive).
With COC(=O)c1ccc2[nH]c(O)c(C(=Nc3ccc(N(C)C(=O)CN4CCN(C)CC4)cc3)c3ccc(C)cc3)c2c1 the growth was -67.8% (active).
